Screens as filed in PubChem.
WRN inhibitor = qHTS for Inhibitors of WRN Helicase | 360,000 tested, 0.46% active | Potency, µM (titrated, usually from 114 µM), for the others: top-dose activity change, negative = inhibition, actives largely listed as inhibitors | AID 651768, 2012 | WRN helicase unwinding, fluorescent forked duplex, kinetic | Bifunctional 3'-5' exonuclease/ATP-dependent helicase WRN (Homo sapiens), Q14191; note: nearly all actives have a fitted effect of over 55% in size
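Primary qHTS, 1536-well format. 20 nM WRN + compound, 15 min RT; start with 100 nM forked fluorophore/quencher duplex, 2 mM ATP (final); kinetic read ex 525/em 598 nm.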
FEN1 inhibitor = qHTS Assay for the Inhibitors of Human Flap endonuclease 1 (FEN1); P39748; Recombinant FEN1 flap cleavage, fluorescence, 15 min; Potency, µM (highest dose often 114 µM), inactives show at the highest dose activity change, negative = inhibition, hits mostly inhibitors; 390,000 tested, 0.35% active; note: nearly all actives have a fitted effect of over 65% in size
Target sequence (P39748 whole entry, looked up): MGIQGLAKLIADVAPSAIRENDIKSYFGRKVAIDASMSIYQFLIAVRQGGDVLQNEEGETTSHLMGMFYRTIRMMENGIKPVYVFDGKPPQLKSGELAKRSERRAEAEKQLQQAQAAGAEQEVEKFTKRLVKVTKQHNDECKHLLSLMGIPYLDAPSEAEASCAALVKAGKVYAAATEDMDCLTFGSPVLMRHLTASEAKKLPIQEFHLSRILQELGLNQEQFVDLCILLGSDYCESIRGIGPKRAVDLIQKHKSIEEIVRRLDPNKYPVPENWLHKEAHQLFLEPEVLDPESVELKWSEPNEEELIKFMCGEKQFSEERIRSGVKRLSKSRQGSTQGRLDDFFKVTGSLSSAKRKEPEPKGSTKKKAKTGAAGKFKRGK
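Compounds are tested as a concentration series against 10 nM FEN1; after a 15 min room-temperature preincubation, 50 nM substrate starts cleavage, with plate reads at 0 and 15 min. Normalized responses are fitted by a Hill equation.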
APE1 inh = qHTS Assay for Inhibitors of the Human Apurinic/apyrimidinic Endonuclease 1 (APE1); DNA repair nuclease/redox regulator APEX1 (Homo sapiens), P27695; recombinant APE1, TAMRA/BHQ-2 abasic DNA cleavage fluorescence; Potency, µM (titrated, usually from 65.8 µM), for the others: top-dose activity change, negative = inhibition, usual class: inhibitors; 350,000 tested, 0.35% active; AID 2517, 2012;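 note: plate controls were vehicle for no effect and reference inhibitor for full effect; nearly all actives have a fitted effect of over 55% in size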
Target sequence (P27695 whole entry, looked up): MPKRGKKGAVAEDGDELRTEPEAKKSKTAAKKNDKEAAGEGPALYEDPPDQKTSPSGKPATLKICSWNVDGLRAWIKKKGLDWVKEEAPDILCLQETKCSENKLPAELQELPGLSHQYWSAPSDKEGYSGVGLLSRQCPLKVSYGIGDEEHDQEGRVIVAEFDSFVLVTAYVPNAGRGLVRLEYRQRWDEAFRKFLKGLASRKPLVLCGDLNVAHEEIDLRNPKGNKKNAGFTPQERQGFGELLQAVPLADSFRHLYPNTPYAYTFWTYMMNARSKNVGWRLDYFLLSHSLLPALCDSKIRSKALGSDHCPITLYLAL
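Incision of a quenched TAMRA/BHQ-2 THF abasic-site duplex (50 nM) by 0.75 nM APE1, after 15 min compound preincubation, measured as fluorescence increase over three 60 s reads. Values normalized to buffer, DMSO and NSC13755 control wells.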
BLM helicase inh = qHTS Assay for Inhibitors of Bloom's syndrome helicase (BLM); recombinant BLM DNA unwinding, fluorescence dequenching; Potency, µM (highest dose often 56.1 µM), for the others: at the top dose activity change, negative = inhibition, most hits filed as inhibitors; 350,000 tested, 0.2% active; AID 2528, 2010;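 note: plate controls were vehicle for no effect and no enzyme for full effect; nearly all actives have a fitted effect of over 35% in size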
L3MBTL1 inh = qHTS Assay for the Inhibitors of L3MBTL1; AlphaScreen L3MBTL1–H3K9me1 peptide binding; Potency, µM (series often up to 57.1 µM), for inactives: top-dose activity, negative = inhibition, usual class: inhibitors; 230,000 tested, 0.66% active; note: nearly all actives have a fitted effect of over 60% in size
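Read-out is AlphaScreen signal from streptavidin donor and nickel chelate acceptor beads (10 ug/mL final each) bridging L3MBTL1 (50 nM) and biotinylated K9-monomethylated H3(1-15) peptide (75 nM), after 30 min compound exposure at room temperature.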
RECQ1 inh = qHTS Assay for Inhibitors of RecQ-Like Dna Helicase 1 (RECQ1); AID 2549, 2010; RECQ1 DNA unwinding, red fluorescence kinetic read; 240,000 tested, 0.54% active; Potency, µM (top dose mostly 57.3 µM), for inactives: at the highest dose activity, negative = inhibition, usual class: inhibitors;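 note: plate controls were vehicle for no effect and no enzyme for full effect; nearly all actives have a fitted effect of over 30% in size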
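50 nM RECQ1T1 preincubated 15 min with compound in Tris pH 8.0 buffer with MgCl2, DTT, Tween-20 and 2.5 ug/ml poly(dI-dC); started with 200 nM TAMRA/BHQ-2 forked duplex and 2 mM ATP. Unwinding read as fluorescence (525/598 nm), two reads 2 h apart.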
Starred values were filed as active, the others as inactive; ! = not confirmed by another sample; [ ] = remark or other dose. Sampled rows, rich in hits. Any-hit rate of the full collection: about 1%. Calls come from the whole dose curve; as a rule, active = well fitted curve in the direction sought with a large enough effect; inconclusive = small, poorly fitted or top-dose-only effect, or another doubt; inactive = no such curve, though single readings can be large; an effect the other way counts as inactive or inconclusive. Unless noted, % is set by controls: 0 for no effect and ±100 for the full control effect; potency is the fitted concentration of half-maximal effect.

For O=C(NN1C(=O)/C(=C/c2ccc(O)c(O)c2)SC1=S)c1ccccc1 the results were WRN inhibitor inconclusive, FEN1 inhibitor -34%, APE1 inh 12%, BLM helicase inh -29% and L3MBTL1 inh inconclusive.
Screening O=c1ccsn1Cc1ccccc1 returned WRN inhibitor 50µM*, FEN1 inhibitor 56µM*, APE1 inh -4%, BLM helicase inh 0% and RECQ1 inh -10%.
CCCCCC#CCC#CCC#CCC#CCCCC(=O)O was read as APE1 inh 2µM*!, BLM helicase inh 13µM*!, L3MBTL1 inh inconclusive and RECQ1 inh 1.1µM*!.
COc1ccc(-c2cc(CNc3nc(NCc4ccccc4OC)nc4ccsc34)on2)cc1 was read as WRN inhibitor -7%.
Screening C=C(C)C(=O)Nc1cccc(C2=NOC3(C2)C[C@@H](C(N)=O)N(C(=O)/C(C)=C/C)C3)c1 (stereo not given in full) returned WRN inhibitor inconclusive, FEN1 inhibitor -20%, APE1 inh -10%, BLM helicase inh -1% and RECQ1 inh 18µM*.
Screening COC(=O)C[C@](O)(CCCC(C)(C)O)C(=O)O[C@@H]1C(OC)=CC23CCCN2CCc2cc4c(cc2[C@H]13)OCO4 (stereo not given in full) returned APE1 inh -6%.
Screening O=C1C2CC=C(Cl)CC2C(=O)N1CCCCCCN1C(=O)C2CC=C(Cl)CC2C1=O (stereo not given) returned WRN inhibitor inconclusive, FEN1 inhibitor -22%, APE1 inh 32µM*, BLM helicase inh inconclusive and RECQ1 inh 28µM*.
`Oc1ccc(C2Oc3cc(O)cc(O)c3CC2O)cc1` (stereo not given) gave APE1 inh -7%, BLM helicase inh 3% and RECQ1 inh inactive.
For COCOc1cccc(CN2CCC2(C)C(=O)Nc2cc(OC)ccc2OC)c1 (stereo not given) the results were WRN inhibitor -4%.
Cc1nc2c(=O)[nH]c(=S)n(C)c2nc1C was read as WRN inhibitor 56µM*, FEN1 inhibitor inconclusive, APE1 inh -4%, BLM helicase inh 3%, L3MBTL1 inh -1% and RECQ1 inh 4%.
COc1cc(C(C)C)c2c(c1)S(=O)(=O)N(COc1cc(=O)n3cccc(OCCN4CCCCC4)c3n1)C2=O was read as APE1 inh -2%, BLM helicase inh 0% and RECQ1 inh -12%.
NC(=O)c1sc2nc3c(c(-c4ccco4)c2c1N)CCC3 was read as WRN inhibitor -30%, FEN1 inhibitor -24%, APE1 inh 7%, BLM helicase inh -26%, L3MBTL1 inh inconclusive and RECQ1 inh 2%.
C#CCSc1nsc(SCC#C)c1C#N was read as WRN inhibitor 50µM*, FEN1 inhibitor inconclusive, APE1 inh inconclusive, BLM helicase inh -15%, L3MBTL1 inh -11% and RECQ1 inh -8%.
`O=[N+]([O-])c1ccc(S(=O)Cc2ccccc2)c([N+](=O)[O-])c1` (stereo not given) gave WRN inhibitor 10µM* and FEN1 inhibitor inconclusive.
CN(C)[C@@H]1C(=O)C(C(=O)NCN2CCCC2)=C(O)[C@@]2(O)C(=O)C3=C(O)c4c(O)cccc4[C@@](C)(O)C3CC12 (stereo not given in full) was read as APE1 inh 2.5µM*, BLM helicase inh 14µM*, L3MBTL1 inh inconclusive and RECQ1 inh 3.2µM*.
Screening CCOC(=O)C1=C(O)c2ccccc2C(=O)/C1=C\c1ccc(C)cc1 returned WRN inhibitor 45µM*, FEN1 inhibitor 50µM*, APE1 inh -4%, BLM helicase inh -16%, L3MBTL1 inh -16% and RECQ1 inh inactive.
Screening O=C(CC1C(=O)NCCN1Cc1ccc(F)cc1)NCCOc1cccnc1 (stereo not given) returned WRN inhibitor -31%[57.1 µM], FEN1 inhibitor 6%, APE1 inh -6%, BLM helicase inh -3%, L3MBTL1 inh -3% and RECQ1 inh -9%.
Screening COc1ccc(NC(=O)CSc2nnc(C)n2C2CC2)cc1S(=O)(=O)N1CCOCC1 returned WRN inhibitor -11%, FEN1 inhibitor -16%, APE1 inh 0% and L3MBTL1 inh -3%.
`CCOC(=O)C1(C)CCCCCN1C(=O)c1ccc(OC)cc1` (stereo not given) gave WRN inhibitor 7%.
CCC(CO)[n+]1c(C)cc(/C=C2\Sc3ccccc3N2Cc2ccccc2)cc1C (stereo not given) was read as WRN inhibitor inconclusive, FEN1 inhibitor 50µM*, APE1 inh -8%, BLM helicase inh 0%, L3MBTL1 inh 34% and RECQ1 inh inconclusive.
O=C(NC1CCCCC1)[C@@H]1CC=C[C@@H]2CCN(Cc3ccc(Cl)c(Cl)c3)C(=O)[C@@H]21 was read as FEN1 inhibitor 15%.
Screening O=[N+]([O-])c1ccc(O)c(-c2nn[nH]n2)c1 returned WRN inhibitor 79µM*, FEN1 inhibitor 0%, APE1 inh -4%, BLM helicase inh 3% and RECQ1 inh 3%.
Screening COc1ccc(N2CCN(c3nc4ccccc4n3CC(=O)c3ccccc3)CC2)cc1 returned WRN inhibitor 1%, FEN1 inhibitor -19%, APE1 inh 13%, BLM helicase inh -14%, L3MBTL1 inh -11% and RECQ1 inh -10%.
